Experimental data as given in PubChem BioAssay (EPA / NIEHS).
Some structures have more than one record in an assay (separate samples or runs), and their calls can disagree. Calls of active or inactive are those of the source. How the source made its calls: active means hit-call score of the fitted dose curve at least 0.9, where 1 is the maximum; inactive means score below 0.9.

Columns and labels:
[1] = read-out: Vascular cell adhesion molecule 1 (VCAM1), VCAM1 (gene 7412); assay: BSK_4H_VCAM1: BioMAP Diversity Plus: 4H Assay for Vascular cell adhesion molecule 1 (VCAM1) Biomarker Activity (AID 2283033); details: primary human endothelial cells (HUVEC); actives raise or lower the signal;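 further: cell-surface VCAM-1 protein measured by ELISA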
How it was run: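 HUVEC, 24 h post-dose; VCAM-1 by ELISA. Bidirectional curve fit vs DMSO baseline. Parallel SRB total-protein stain (0.1% SRB after 10% TCA fixation, 560 nm) for cytotoxicity.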

[2] = read-out: Interferon-gamma inducible Protein 10 (IP10), CXCL10 (gene 3627); assay: BSK_BE3C_IP10: BioMAP Diversity Plus: BE3C Assay for Interferon-gamma inducible Protein 10 (IP10) Biomarker Activity (AID 2283034); details: primary human bronchial epithelial cells; actives raise or lower the signal
How it was run: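 ELISA readout of IP-10 in BE3C system: primary human bronchial epithelial cells, 24 h post-dosing; bidirectional curve fit vs DMSO baseline.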

[3] = read-out: Monokine induced gamma interferon (MIG), CXCL9 (gene 4283); assay: BSK_BE3C_MIG: BioMAP Diversity Plus: BE3C Assay for Monokine induced gamma interferon (MIG) Biomarker Activity (AID 2283035); details: primary human bronchial epithelial cells; actives raise or lower the signal;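 further: MIG protein measured by ELISA in BE3C cultures after 24 h of dosing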
How it was run: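 Dose cells (human primary bronchial epithelial), incubate 24 h, quantify MIG by ELISA, then fit concentration–response in both directions relative to DMSO control.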

[4] = read-out: Transforming growth factor beta 1 (TGFb1), TGFB1 (gene 7040); assay: BSK_BE3C_TGFb1: BioMAP Diversity Plus: BE3C Assay for Transforming growth factor beta 1 (TGFb1) Biomarker Activity (AID 2283036;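 further: TGF-b1 protein level measured by ELISA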); details: primary human bronchial epithelial cells; actives raise or lower the signal
How it was run: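 Read-out: ELISA for TGF-b1 in primary human bronchial epithelial cultures, 24 h post-dose. Bidirectional curve fitting vs DMSO control; gain or loss of signal both scored.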

[5] = read-out: Plasminogen activator inhibitor-1 (PAI1), SERPINE1 (gene 5054); assay: BSK_BE3C_PAI1: BioMAP Diversity Plus: BE3C Assay for Plasminogen activator inhibitor-1 (PAI1) Biomarker Activity (AID 2283037); details: primary human bronchial epithelial cells; actives raise or lower the signal
How it was run: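 ELISA read-out of PAI-1 from human bronchial epithelial primary cells, 24 h post-dosing; bidirectional curve fit vs DMSO baseline, gain or loss of signal scored.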

[6] = read-out: urokinase plasminogen activator (uPA), PLAU (gene 5328); assay: BSK_BE3C_uPA: BioMAP Diversity Plus: BE3C Assay for urokinase plasminogen activator (uPA) Biomarker Activity (AID 2283038); details: primary human bronchial epithelial cells; actives raise or lower the signal;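 further: uPA protein level quantified by ELISA in cell cultures; uPA read one day after compound addition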
How it was run: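 Measured by ELISA: uPA from human primary bronchial epithelial cells 24 h after chemical treatment. Values derive from bidirectional curve fitting with DMSO serving as negative control. Total protein by SRB staining in parallel wells flagged overt cytotoxicity.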

[7] = read-out: Urokinase-type plasminogen activator receptor (uPAR), PLAUR (gene 5329); assay: BSK_BE3C_uPAR: BioMAP Diversity Plus: BE3C Assay for Urokinase-type plasminogen activator receptor (uPAR) Biomarker Activity (AID 2283039); details: primary human bronchial epithelial cells; actives raise or lower the signal;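 further: uPAR protein level measured by ELISA on the cells; cells exposed to compound for one day before measurement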
How it was run: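 ELISA readout of uPAR on human lung primary bronchial epithelial cells, 24 h post-dosing. Bidirectional curve fit relative to DMSO vehicle baseline; gain or loss of signal both scored.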

[8] = read-out: Interleukin-6 (IL6), IL6 (gene 3569); assay: BSK_CASM3C_IL6: BioMAP Diversity Plus: CASM3C Assay for Interleukin-6 (IL6) Biomarker Activity for (AID 2283040); details: primary human coronary artery smooth muscle cells; actives raise or lower the signal
[9] = read-out: Tissue plasminogen activator (tPA), PLAT (gene 5327); assay: BSK_BE3C_tPA: BioMAP Diversity Plus: BE3C Assay for Tissue plasminogen activator (tPA) Biomarker Activity (AID 2283041); details: primary human bronchial epithelial cells; actives raise or lower the signal;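 further: tPA level quantified by ELISA one day after compound addition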
How it was run: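 ELISA read-out of tPA on human primary bronchial epithelial cells, 24 h post-dosing; bidirectional fit vs DMSO negative control/baseline.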

[10] = read-out: Interleukin-8 (IL8), CXCL8 (gene 3576); assay: BSK_CASM3C_IL8: BioMAP Diversity Plus: CASM3C Assay for Interleukin-8 (IL8) Biomarker Activity (AID 2283042); details: primary human coronary artery smooth muscle cells; actives raise or lower the signal;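 further: IL-8 protein level quantified by ELISA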

Measured: AC50

c1ccc2cc3ccccc3cc2c1
inactive: all assays above

CCn1nc(C)c2c1C(=O)NCC(c1ccc(O)cc1)=N2
not listed: [9]
inactive: all other assays above

CC[C@H](C)C(=O)O[C@H]1C[C@H](O)C=C2C=C[C@H](C)[C@H](CC[C@@H](O)C[C@@H](O)CC(=O)O)[C@H]21
inactive: all assays above

OCc1c[nH]c2ccccc12
active: [2] 5.95 µM | [5] 0.0716 µM
not listed: [9]
inactive: all other assays above

COS(C)(=O)=O
not listed: [9]
inactive: all other assays above

CCCC(CCC)C(=O)O
not listed: [9]
inactive: all other assays above

OC(Cn1cncn1)(Cn1cncn1)c1ccc(F)cc1F
inactive: all assays above

NNC(=O)c1ccncc1
inactive: all assays above

CCc1cccc(CC)c1N
not listed: [9]
inactive: all other assays above

CNC(C)=O
not listed: [9]
inactive: all other assays above

CCCCCCOC(=O)CC(CC(=O)OCCCCCC)(OC(=O)CCC)C(=O)OCCCCCC
not listed: [9]
inactive: all other assays above

CC1(C)C(=O)N(Cl)C(=O)N1Cl
not listed: [9]
inactive: all other assays above

NC(=O)N(O)[C@@H]1COc2cc(OCc3ccccc3)ccc21
not listed: [9]
inactive: all other assays above

OC[C@H]1O[C@@](CO)(O[C@H]2O[C@H](CO)[C@@H](O)[C@H](O)[C@H]2O)[C@@H](O)[C@@H]1O
not listed: [9]
inactive: all other assays above

Nc1ccn([C@@H]2O[C@H](CO)[C@@H](O)[C@@H]2O)c(=O)n1
not listed: [9]
inactive: all other assays above

O=C(Cl)C(F)(F)C(F)(F)C(F)(F)C(=O)Cl
active: [5] 12.2 µM
inactive: [1] | [2] | [3] | [5] | [6] | [7] | [8] | [10]

C[Si](C)(C)C(F)(F)C(F)(F)C(F)(F)F
not listed: [4]
inactive: all other assays above

OCC(CO)(CO)CO
not listed: [9]
inactive: all other assays above

O=S(=O)(O)CCC(F)(F)C(F)(F)C(F)(F)C(F)(F)C(F)(F)C(F)(F)F
not listed: [4]
inactive: all other assays above

O=S1(=O)CCCO1
not listed: [9]
inactive: all other assays above

OCCC(F)(F)C(F)(F)C(F)(F)C(F)(F)F
not listed: [4] | [9]
inactive: all other assays above
